This is a sample that favours compounds with a hit; in the whole collection about 19% have one here.
HepG2 viability = qHTS for Inhibitors of TGF-b: Cytotox Counterscreen | HepG2 CAGA-GFP viability, ATP luminescence, 18 h | Potency, µM (highest dose often 46.1 µM), without a hit: at the top dose activity change, negative = cytotoxicity, usual class: cytotoxic | AID 588856, 2011 | 410,000 tested, 0.76% active; further: potency means the concentration at half of the fitted maximal effect
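HepG2 CAGA-GFP cells (1000/well, DMEM with 1% FBS) received compound, then TGF-beta at 500 pg/mL final, and were incubated 18 hours at 37 degrees C. Viability was read by CellTiter-Glo luminescence. Media-only wells were set as complete cell-killing and DMSO as no toxicity.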
TGFb SMAD3 inh = qHTS for Inhibitors of TGF-b; HepG2 CAGA-GFP TGF-b/SMAD3 reporter, GFP fluorescence, 18 h; TGF-beta stimulated, 500 pg/mL final; Potency, µM (series often up to 46.1 µM), without a hit: at the highest dose activity, negative = inhibition, usual class: inhibitors; 410,000 tested, 1.2% active; further: potency means the concentration at half of the fitted maximal effect; on the % scale 0 is the no-effect control and ±100 the full control effect; nearly all actives have a fitted effect of over 65% in size
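First, reporter cells (HEPG2 CAGA-GFP) rested 2 h at 37 degrees C. Next, compounds were pinned in and TGF-beta added to 500 pg/mL final. After 18 h, GFP was imaged per cell and summed per well.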
TDP1 cell CPT = qHTS for Inhibitors of human tyrosyl-DNA phosphodiesterase 1 (TDP1): qHTS in cells in presence of CPT; AID 686979, 2013; chicken DT40 Tdp1-/-;hTDP1 cells + 20 nM CPT, ATP luminescence, 48 h; 420,000 tested, 12% active; Potency, µM (doses to about 46.2 µM), inactives show top-dose activity change, negative = growth inhibition, actives largely listed as inhibitors; further: potency means the concentration at half of the fitted maximal effect; on the % scale 0 is the no-effect control and ±100 the full control effect; nearly all actives have a fitted effect of over 55% in size
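Cell growth measured by CellTiter-Glo luminescence after a minimum 48 h, 37 C compound exposure with 20 nM CPT in Tdp1-knockout DT40 cells stably expressing hTDP1, seeded 400/well; qHTS titration format.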
IL1B secr inh = qHTS for Inhibitors of Inflammasome Signaling: IL-1-beta AlphaLISA Primary Screen; AID 743279, 2014; activity change, % at 57.5 µM; 360,000 tested, 4.7% active; THP-1 LPS/ATP IL-1B secretion, AlphaLISA, 16 h; stronger effect = lower value; in the data active means activity change below about -50%; inconclusive means mostly about -30% to -49%; further: on the % scale 0 is the no-effect control and ±100 the full control effect
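Secreted IL-1B measured by AlphaLISA bead assay after 16 h compound exposure of THP-1 cells; compounds (final up to 57.5 uM) added 1 h before LPS (250 ng/mL) and ATP (1.25 mM) stimulation; lower signal means less secretion.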
TDP1 cell noCPT = qHTS for Inhibitors of human tyrosyl-DNA phosphodiesterase 1 (TDP1): qHTS in cells in absence of CPT. DT40 Tdp1-/- hTDP1 cells, no CPT, ATP luminescence, 48 h. Potency, µM (titrated, usually from 46.2 µM), for inactives: at the highest dose activity change, negative = growth inhibition, hits mostly inhibitors. 420,000 tested, 15% active; further: potency means the concentration at half of the fitted maximal effect; on the % scale 0 is the no-effect control and ±100 the full control effect; nearly all actives have a fitted effect of over 55% in size
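Chicken DT40 Tdp1-/- cells complemented with human TDP1, screened without camptothecin (DMSO vehicle only), 400 cells/well. Compounds pin-transferred, cells incubated at 37 °C for at least 48 hr. Growth read as ATP-dependent luminescence (CellTiter-Glo, 30 min at RT).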
TDP1 block = qHTS Assay for Inhibitors of Tyrosyl-DNA Phosphodiesterase (TDP1); 350,000 tested, 0.28% active; Potency, µM (titrated, usually from 130 µM), for inactives: at the top dose activity change, negative = inhibition, hits mostly inhibitors; AID 485290, 2010; recombinant TDP1, AlphaScreen DNA substrate cleavage; Tyrosyl-DNA phosphodiesterase 1 (Homo sapiens), Q9NUW8; further: potency means the concentration at half of the fitted maximal effect; on the % scale 0 is the no-effect control and ±100 the full control effect; nearly all actives have a fitted effect of over 40% in size
Target sequence (Q9NUW8 whole entry, looked up): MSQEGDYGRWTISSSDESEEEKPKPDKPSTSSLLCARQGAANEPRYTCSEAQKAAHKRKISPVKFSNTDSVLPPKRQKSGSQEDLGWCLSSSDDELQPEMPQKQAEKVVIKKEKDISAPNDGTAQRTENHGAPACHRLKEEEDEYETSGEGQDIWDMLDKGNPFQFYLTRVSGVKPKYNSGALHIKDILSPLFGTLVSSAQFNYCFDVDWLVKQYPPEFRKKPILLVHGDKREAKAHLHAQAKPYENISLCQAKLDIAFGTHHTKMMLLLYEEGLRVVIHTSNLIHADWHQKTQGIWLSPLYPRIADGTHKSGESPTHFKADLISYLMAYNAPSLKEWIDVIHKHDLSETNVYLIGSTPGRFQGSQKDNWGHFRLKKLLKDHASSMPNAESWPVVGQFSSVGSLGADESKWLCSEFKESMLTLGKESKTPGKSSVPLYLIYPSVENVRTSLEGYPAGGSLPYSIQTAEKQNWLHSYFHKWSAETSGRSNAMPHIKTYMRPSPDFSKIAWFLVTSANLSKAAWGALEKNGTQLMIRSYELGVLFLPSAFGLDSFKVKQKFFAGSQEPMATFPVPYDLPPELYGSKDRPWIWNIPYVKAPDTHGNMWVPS
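Tdp1 1 nM final; 15 min RT w/ cpd; substrate 15 nM, 5 min; beads 10 ug/ml, 10 min; AlphaScreen read. Neg ctrl: no enzyme.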
Numbers without * were called inactive; i = inactive; ? = inconclusive; nt = no result given; [ ] = dose if it differs, or a comment. Unless noted, the call rests on the fitted dose curve; in most records, active means well fitted curve in the direction sought with a large enough effect; inconclusive means small, poorly fitted or top-dose-only effect, or another doubt; inactive means no such curve, though single readings can be large; an effect the other way counts as inactive or inconclusive.

SMILES	HepG2 viability	TGFb SMAD3 inh	TDP1 cell CPT	IL1B secr inh	TDP1 cell noCPT	TDP1 block
O=C(Nc1ccccc1)c1ccc(Nc2c([N+](=O)[O-])cc([N+](=O)[O-])c3ccccc23)cc1	-3%	0%	7.3µM*	7	10µM*	5%
CC1CC(N(C(=O)c2ccco2)c2ccccc2)c2ccccc2N1 (centres undefined)	-45%	-9%	?	0	15µM*	2%
CCOC(=O)C1(CCOc2ccccc2)CCN(Cc2nccn2CC)CC1	-22%	-9%	?	-4	?	nt
Nc1ccc2cc3ccc(N)cc3nc2c1	nt	nt	5.3µM*	nt	2.7µM*	13%
CC(C)C1C(=O)Nc2ccc(S(=O)(=O)NCCc3ccc(Cl)cc3)cc21 (centres undefined)	-49%	?	?	nt	23µM*	6%
COc1cccc(Nc2nc(C(N)C(C)C)cs2)n1 (centres undefined)	-18%	-6%	16µM*	nt	23µM*	nt
CC(Sc1nc2ccccc2c(=O)n1CC1CCCO1)C(=O)N(C)c1ccccc1 (centres undefined)	-22%	-24%	21µM*	-3	5.8µM*	2%
C=CC(=O)N1C(=O)c2ccccc2S1(=O)=O	nt	nt	nt	nt	nt	2%
COc1ccc(-c2cc(C(F)(F)F)nc(NC3CCCC3)n2)cc1OC	22µM*	-2%	?	50	?	-8%
CC1CCc2nc(NC(=O)COc3ccc(C(C)(C)C)cc3)sc2C1 (centres undefined)	-11%	-22%	?	nt	?	3%
COC(=O)N1CCC2(CC1)CN(c1ccccn1)C2	nt	nt	7%	nt	-7%	nt
CCOc1ccccc1N(CC(=O)NCCSc1ccccc1)S(=O)(=O)c1ccccc1	-35%	?	?	nt	10µM*	-3%[12.3 µM]
Cc1ccc(S(=O)(=O)Nc2ccc3c(c2)CCCN3C(=O)c2cccs2)cc1C	-25%	?	21µM*	nt	16µM*	6%
CCOc1ccc(OCCC(=O)OCC(=O)N2CCN(S(=O)(=O)c3ccc(C)cc3C)CC2)cc1	-22%	8%	?	-9	-20%	nt
O=C(Cn1cnc2sc(-c3ccccc3)cc2c1=O)NCc1ccccc1	-40%	8%	3.7µM*	41	5.2µM*	6%
COC(=O)c1c(C)oc2ccc(N(C(=O)c3ccncc3)S(=O)(=O)c3ccc4ccccc4c3)cc12	-19%	?	23µM*	24	15µM*	-1%
Cc1cnc(C(=O)OCC(=O)N2CCN(S(=O)(=O)c3ccc(Cl)cc3)CC2)cn1	3%	0%	-5%	15	-8%	-15%
COc1ccc(CCNC(=O)c2ccc(CNc3c(N4CCOCC4)c(=O)c3=O)cc2)cc1OC	11%	11%	16%	-8	-14%	4%
CCN(CC)CCCNC(=O)c1nn2c(C(F)(F)F)cc(-c3ccccc3)nc2c1Cl	0%	-12%	?	?	?	nt
O=C(CSC1CN(C(c2ccccc2)c2ccccc2)C1)N/N=C/c1ccccc1	i	-22%	16µM*	-23	?	5%
O=C(NCCOc1ccccc1)C1CCC(=O)N(CCCN2CCCC2=O)C1 (centres undefined)	-51%	-19%	3%	-7	0%	3%
CCCCn1c(N)c(N(Cc2ccccc2OC)C(=O)CCC(C)C)c(=O)[nH]c1=O	0%	4%	-5%	i	-7%	4%
CCC(c1nnc(SCC(=O)Nc2c(F)cccc2F)n1Cc1ccccc1)N(C)C (centres undefined)	-22%	-4%	-4%	-1	-1%	4%
CCc1ccccc1NC(=O)c1cnc2sc(N3CCCC3)nn2c1=O	-5%	-19%	-18%	nt	2%	6%
Cc1c(N=C2N=C(NC(=O)Nc3ccc(Cl)cc3)c3ccccc32)c(=O)n(-c2ccccc2)n1C	-24%	?	18µM*	-1	23µM*	1%
SMILES	HepG2 viability	TGFb SMAD3 inh	TDP1 cell CPT	IL1B secr inh	TDP1 cell noCPT	TDP1 block
O=C1C=C(O)c2cccc(O)c2C1=O	3%	-1%	26µM*	15	?	nt
CCOc1ccccc1C(=O)Nn1c(C2CCC2)nc2ccccc2c1=O	-21%	-26%	9.2µM*	16	23µM*	2%
COc1cccc(-c2nn(C)c3sc(C(=O)NCCc4cccc(C)c4)cc23)c1	-24%	0%	10µM*	nt	5.2µM*	0%
CCSC(=O)N1c2ccc(OC)cc2C=CC1C#N (centres undefined)	13%	?	0.0082µM*	-7	0.0052µM*	nt
OC[C@@H]1CCC[C@@H](n2cnc3c(=S)nc[nH]c32)O1	-17%	0%	?	nt	-12%	1%
Cc1ccc(N/N=C(/Sc2nnnn2-c2ccccc2)C(=O)c2ccccc2)cc1	7%	?	29µM*	-10	?	6%
CCOC(=O)c1c(C)oc2nc(C)nc(NCC3CCN(Cc4ccc(C)cc4)CC3)c12	0%	24%	?	nt	-24%	-2%
COc1ccc([C@@H]2Sc3ccccc3NC(=O)[C@@H]2O)cc1	-18%	4%	8%	5	2%	nt
Cc1ccc(CNC(=O)c2nc(SCc3ccccc3F)ncc2Cl)cc1	5%	?	?	nt	?	2%

Source: PubChem (National Center for Advancing Translational Sciences (NCATS))
